Potency and activity change, negative = cytotoxicity data for 25 molecules are collected here from PubChem BioAssay (NCATS).

The structures appear in SMILES notation. Results filed as inconclusive are left out. A call without a number means that no potency is given here. Values without a mark were called inactive. Calls of active or inactive are those of the source. Calls follow the shape of the dose curve; as a rule, active = well fitted cell-killing curve with a large enough effect; inconclusive = small, poorly fitted or top-dose-only effect, or effect the other way; inactive = flat fitted curve, though single readings scatter.
Potency is read from the fitted curve at half-maximal effect.

The subject of this test is Tov112D. The test can be described thus: Primary qHTS to identify gynecologic anti-cancer compounds using libraries of approved drugs and bioactive compounds (AID 1345084). Also: nearly all actives have a fitted effect of over 55% in size. To be noted: Gynecologic cancer cell panel viability, ATPlite luminescence, 48 h; series mostly up to 57.5 µM. The procedure, abridged:
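Five-concentration response, 48 h; readout is ATP-driven luciferase luminescence.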
Background: qHTS replaces the single test concentration by a dilution series.
Consider `C#CC(=O)N(c1ccc(OC)cc1OC)C(C(=O)NCC(=O)OCC)c1cccs1` (stereo not given), for which the Potency was 6.31 µM (active).

In the case of `C/C=C(\C)C(=O)OC1C(C)C2(O)C(C=C(CO)CC3(O)C(=O)C(C)=CC32)C2C(C)(C)C12OC(C)=O` (stereo not given), the Potency result is “inactive”.

With `CC1=C(c2ccc(NC(=O)c3c(F)cccc3F)cc2)CN(c2nccs2)CC1`, the Potency result is “inactive”.

As for `O=S(=O)(Nc1ccccc1N1CCCCC1)c1ccc(Cl)s1`, the Potency result was “inactive”.

For `Cc1cccc(-c2[nH]ncc2-c2ccnc3ccccc23)n1`, the Potency entry was “inactive”.

As to `COc1ccc([C@H]2OC[C@H]3O[C@@H](O[C@H]4[C@@H]2NC[C@@H]4O)[C@H](O)[C@H]3O)cc1`, the Potency is 5.62 µM (active).

In the case of `C[C@@H]1O[C@@H](O[C@H]2[C@@H](OC(=O)[C@]34CCC(C)(C)CC3C3=CCC5[C@@]6(C)C[C@H](O)[C@H](O[C@@H]7O[C@H](CO)[C@@H](O)[C@H](O)[C@H]7O[C@@H]7OC[C@@H](O)[C@H](O)[C@H]7O)[C@@](C)(C(=O)O)C6CC[C@@]5(C)[C@]3(C)CC4)OC[C@H](O)[C@@H]2O)[C@H](O)[C@H](O)[C@H]1O[C@@H]1OC[C@@H](O)[C@H](O)[C@H]1O` (stereo not given in full), the activity change, negative = cytotoxicity was -12.7% [at 6.55 µM].

On to `C/C1=C/CCC2=CC(OC2=O)C(C)(C)/C=C/C1=O` (stereo not given), for which the Potency was 20 µM (active).

With `CCC(CC)(NC(=O)C(C)C)C(=O)N[C@@H](CCCN=C(N)N)C(=O)NC1(C(=O)NC(c2ccc(F)cc2)c2ccc(F)cc2)CCCC1`, the Potency result is “inactive”.

Turning to `O=C(NCCN1CCC(n2c(=O)[nH]c3ccccc32)CC1)c1ccc2ccccc2c1`, the Potency entry is “inactive”.

Regarding `O=C(NC[C@H](O)CN1CCc2ccccc2C1)c1ccnc(NC2CCC2)c1`, the Potency entry was “inactive”.

With `COc1ccc(CNCc2cccc3ccccc23)cc1`, the Potency result was “inactive”.

With `O=C1Cc2c([nH]c3ccc(Br)cc23)-c2ncccc2N1`, the Potency result is “inactive”.

For `C/C=C(\C)C(=O)O[C@@H]1[C@@H](C)[C@]2(O)[C@@H]3C=C(C)C(=O)[C@H]3CC(CO)=C[C@H]2C2C(C)(C)[C@@]21OC(=O)C(C)CC` (stereo not given in full), the Potency result was “inactive”.

For the molecule `Nc1nc2c(ncn2C2OC3COP(=O)(O)OC3C2O)c(=O)[nH]1` (stereo not given), the Potency result is “inactive”.

As to `Nc1nc2c(c(N3CC[C@@H](N)C3)n1)CCCc1ccccc1-2`, the Potency entry was “inactive”.

Regarding `CC(O)C(C)n1ncn(-c2ccc(N3CCN(c4ccc(OCC5COC(Cn6cncn6)(c6ccc(Cl)cc6Cl)O5)cc4)CC3)cc2)c1=O` (stereo not given), the Potency result was “inactive”.

Regarding `CC(C)=CCC/C(C)=C/COCC1OC(n2ccc(=O)[nH]c2=O)C(O)C1O` (stereo not given), the Potency entry is “inactive”.

Turning to `CCC(CC)C(=O)OC12C(OC(=O)C(C)C)C(C)C3(O)C(C=C(CO)CC4(O)C(=O)C(C)=CC43)C1C2(C)C` (stereo not given), the Potency result was “inactive”.

Take `CCC(C)(OC(C)=O)C(=O)O[C@H]1[C@H](OC(C)=O)[C@]2(CO)[C@H](O)[C@H](O)[C@]3(C)C(=CCC4[C@@]5(C)CC[C@H](O[C@@H]6O[C@H](C(=O)O)[C@@H](O)[C@H](O[C@@H]7OC[C@H](O)[C@H](O[C@@H]8OC[C@H](O)[C@H](O)[C@H]8O)[C@H]7O)[C@H]6O[C@@H]6O[C@H](CO)[C@@H](O)[C@H](O)[C@H]6O)C(C)(C)C5CC[C@]43C)[C@@H]2CC1(C)C` (stereo not given in full): the activity change, negative = cytotoxicity is -10.5% [at 6.55 µM].

Consider `CCC/C=C/C(=O)O[C@H]1CC(C)(C)CC2[C@@]13[C@H](O)C[C@]1(C)[C@@]2(CCC2[C@@]4(C)CC[C@H](O[C@@H]5O[C@H](C(=O)O)[C@@H](O)[C@H](O[C@@H]6O[C@H](CO)[C@H](O)[C@H](O)[C@H]6O[C@@H]6O[C@@H](C)[C@H](O)[C@@H](O)[C@H]6O[C@@H]6OC[C@](O)(CO)[C@H]6O)[C@H]5O[C@@H]5O[C@H](CO)[C@H](O)[C@H](O)[C@H]5O)C(C)(C)C4CC[C@]21C)O[C@H]3O` (stereo not given in full), for which the activity change, negative = cytotoxicity was 7.77% [at 6.55 µM].

Consider `O=S(=O)(N[C@H]1CCCC[C@@H]1N1CCOCC1)c1ccc(Cl)cc1`, for which the Potency result is “inactive”.

Consider `C[C@@H]1O[C@@H](O[C@H]2[C@H](O[C@H]3CC[C@@]4(C)C(CC[C@]5(C)C4C=C[C@]46OC[C@@]7(CCC(C)(C)C[C@H]74)[C@@H](O[C@@H]4O[C@@H](C)[C@H](O)[C@@H](O)[C@H]4O)C[C@]65C)[C@]3(C)CO)O[C@H](CO)[C@@H](O)[C@@H]2O[C@@H]2O[C@H](CO)[C@@H](O)[C@H](O)[C@H]2O)[C@H](O)[C@H](O)[C@H]1O` (stereo not given in full), for which the activity change, negative = cytotoxicity is -0.84% [at 11.6 µM].

`Fc1ccc(-c2nc(-c3ccccc3F)[nH]c2-c2ccncc2)cc1`: the Potency entry was “inactive”.

As for `CC(=O)OC1CC(O)(C(C)C)C2C(OC(=O)c3ccc(O)cc3)C=C(C)C(=O)CC12C` (stereo not given), the Potency result is “inactive”.
